An excerpt weighted towards active compounds, which were near 3.9% of everything screened.
CR mimetic SO: caloric restriction mimetics inhibiting age-related superoxide in yeast; S. cerevisiae aged cells, superoxide DHE fluorescence; active compounds read low; superoxide response (% of plate mean), % at 10 µM; 330,000 compounds, 0.18% hits;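 active = superoxide response under a set limit, about three screen SD below normal, cut at about 65% in these data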;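 note: yeast aged for seven days with compound at 30 °C before DHE staining; 100% = average MFI of all compound-treated wells on the plate with controls excluded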
PLC-gamma1 inh: blocks human PLC-gamma1 enzyme activity. inhibition, % at 12.2 µM. P19174. 370,000 compounds, 0.84% hits. purified PLC-gamma1, fluorogenic substrate, fluorescence. AID 720700; in the data active = inhibition above about 9.5%
Target sequence (P19174 whole entry, looked up): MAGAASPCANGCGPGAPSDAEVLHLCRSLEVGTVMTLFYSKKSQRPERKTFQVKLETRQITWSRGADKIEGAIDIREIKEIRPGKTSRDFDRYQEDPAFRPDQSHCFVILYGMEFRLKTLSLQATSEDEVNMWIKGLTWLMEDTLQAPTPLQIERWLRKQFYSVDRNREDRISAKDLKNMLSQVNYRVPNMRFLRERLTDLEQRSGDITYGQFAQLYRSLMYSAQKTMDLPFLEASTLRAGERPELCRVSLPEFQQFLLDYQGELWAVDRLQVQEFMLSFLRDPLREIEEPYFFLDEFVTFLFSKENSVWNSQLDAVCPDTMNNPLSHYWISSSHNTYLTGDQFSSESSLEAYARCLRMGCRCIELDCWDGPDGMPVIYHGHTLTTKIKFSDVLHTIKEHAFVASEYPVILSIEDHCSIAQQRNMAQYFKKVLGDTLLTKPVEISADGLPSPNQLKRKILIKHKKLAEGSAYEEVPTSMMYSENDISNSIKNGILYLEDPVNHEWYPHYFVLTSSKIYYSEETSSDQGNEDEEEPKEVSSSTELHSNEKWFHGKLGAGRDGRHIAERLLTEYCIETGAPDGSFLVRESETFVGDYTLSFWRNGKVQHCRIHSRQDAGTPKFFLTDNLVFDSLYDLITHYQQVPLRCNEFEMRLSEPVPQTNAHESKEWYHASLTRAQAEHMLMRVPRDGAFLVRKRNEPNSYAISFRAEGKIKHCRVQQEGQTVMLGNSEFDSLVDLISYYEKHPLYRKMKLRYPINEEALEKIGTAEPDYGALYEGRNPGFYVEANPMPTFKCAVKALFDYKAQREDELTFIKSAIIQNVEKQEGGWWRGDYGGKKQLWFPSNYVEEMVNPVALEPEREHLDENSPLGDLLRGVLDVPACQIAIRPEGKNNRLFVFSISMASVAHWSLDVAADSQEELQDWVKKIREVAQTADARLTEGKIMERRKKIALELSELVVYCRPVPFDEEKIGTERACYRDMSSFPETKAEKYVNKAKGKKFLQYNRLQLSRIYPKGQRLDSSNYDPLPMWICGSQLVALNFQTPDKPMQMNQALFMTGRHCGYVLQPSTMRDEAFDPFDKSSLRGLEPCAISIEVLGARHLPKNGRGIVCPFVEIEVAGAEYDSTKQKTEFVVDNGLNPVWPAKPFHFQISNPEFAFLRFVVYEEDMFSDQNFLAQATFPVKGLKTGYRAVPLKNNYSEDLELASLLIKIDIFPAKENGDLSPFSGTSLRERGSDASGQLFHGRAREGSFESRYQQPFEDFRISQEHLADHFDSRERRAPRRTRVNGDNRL
HIF activator: HIF pathway transcriptional activation; U2OS HRE-luciferase reporter, luminescence; normalized: DMSO 0%, desferrioxamine 100%; activation, % at 7.5 µM (by protocol); 300,000 compounds, 0.32% hits; AID 1910;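 active = mean activation of at least 10% of the iron chelator positive control signal, with at least half of replicates also reaching 10%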
PLCb3 inh: inhibitors of human phospholipase C beta3. Q01970. Purified PLC-beta3, fluorogenic substrate, fluorescence. inhibition, % at 12.2 µM. 370,000 compounds, 0.18% hits; in the data active = inhibition above about 11%;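 note: 0% = median of compound wells on plate and 100% = full blocker control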
AHR act: activates the human aryl hydrocarbon receptor; P35869; activation, % at 5 µM; 320,000 compounds, 2.5% hits; AHR-responsive luciferase reporter cells, luminescence; in the data active = activation above about 47%;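 note: 0% = vehicle wells and 100% = reference agonist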
HGIII-sPLA2 inh: Blocks human group III sPLA2 activity; inhibition, % at 12.2 µM; 370,000 compounds, 0.56% hits; QFRET BODIPY PC-A2 liposome hydrolysis, fluorescence; Q9NZ20;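 active = inhibition above mean plus 3 SD of compounds lying within the high and low control bounds, cut at about 19% in these data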;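 note: 0% = median of test compound wells and 100% = no enzyme DMSO wells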
AHR act cf: confirmation of human aryl hydrocarbon receptor activators; shares compounds with AHR act; human cells, AHR-responsive luciferase reporter, luminescence; activation, % at 9 µM; 2,300 compounds, 87% hits; AID 2845; in the data active = activation above about 49%;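 note: HepG2 hepatoma cells carrying a DRE-driven firefly luciferase reporter; 0% = vehicle wells and 100% = reference agonist wells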
PXR counter: activates human PXR in AHR activator counter-screen; activation, % at 11.6 µM; cell-based PXR reporter, luciferase luminescence; AID 434939; 2,300 compounds, 88% hits; shares compounds with AHR act; in the data active = activation above about 11%;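 note: human hepatoma DPX-2 cells expressing full-length human PXR; 0% = DMSO and 100% = reference agonist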
An asterisk follows results filed as active; i = inactive; nt = not tested or not shown.

SMILES | CR mimetic SO | PLC-gamma1 inh | HIF activator | PLCb3 inh | AHR act | HGIII-sPLA2 inh | AHR act cf | PXR counter
Cn1nccc1C(=O)Oc1ccc(/C=N/NC(=O)c2ccccc2O)cc1 | 103 | -25 | 0 | -28 | 93* | -4 | 21 | 5
Clc1ccccc1-c1nc(-c2cccnc2)no1 | 130 | 6 | -1 | -1 | 105* | 4 | 123* | 14*
Cc1ccc2c(C)c(C(=O)N3CCN(c4cnccn4)CC3)oc2c1C | 105 | -55 | 1 | -85 | 92* | -4 | 114* | 25*
CC(C)Sc1nnc(NC(=O)c2ccc3c(c2)OCO3)s1 | 120 | -5 | 1 | -8 | 110* | -2 | 47 | 27*
CC(OC(=O)c1ccccc1NCCO)C(=O)NC1CCCCC1C (stereo not given) | 93 | -485 | -1 | i | 0 | 4 | nt | nt
Cc1cc2c(cc1S(=O)(=O)CCC(=O)N1CC(C)CC(C)C1)OCC(=O)N2 (stereo not given) | 131 | 2 | 0 | 1 | 1 | -1 | nt | nt
COc1ccc(NC(C)=O)cc1NC(=O)c1ccc(Cl)cc1 | 78 | 0 | 0 | -4 | 29 | 5 | nt | nt
N/C(=N\OC(=O)c1ccc(Br)cc1)c1ccncc1 | 124 | 2 | 1 | 2 | -7 | 0 | nt | nt
O=C(CSc1nnc(-c2ccncc2)n1Cc1ccco1)Nc1ccccc1Cl | 93 | -1 | 0 | 5 | 1 | -3 | nt | nt
COc1cccc(CNC(=O)CSc2nnc3c(n2)[nH]c2ccc(C)cc23)c1 | 88 | 3 | 0 | -1 | 1 | -1 | nt | nt
N#Cc1c(SCC(N)=O)nsc1SCc1ccccc1Cl | 107 | 0 | 0 | -4 | 101* | 5 | 83* | 22*
COc1ccccc1-n1nnnc1SCC(=O)Nc1ccc(C)c(N)c1 | 108 | 5 | -10 | -4 | 94* | 1 | 81* | 58*
O=c1[nH]c(SCc2ccccc2Cl)nc2c1cnn2-c1ccccc1 | 104 | 5 | 0 | 8 | 117* | 3 | 77* | 105*
Cc1ccc(NC2=C/C(=N/S(=O)(=O)c3cccs3)c3ccccc3C2=O)cc1C | 102 | 5 | 1 | 4 | 4 | -4 | nt | nt
CCOc1ccc(N=C(NN)c2ccc3ccccc3n2)cc1 | 108 | -12 | -2 | -12 | 108* | -2 | 110* | 19*
Nc1ccc2nc(-c3cc(Cl)c(N)c(Cl)c3)[nH]c2c1 | 109 | i | 3 | i | 39 | 5 | nt | nt
COC(=O)C[C@H]1CC[C@H]2[C@H](COc3ccc(NC(=O)c4ccccc4F)cc3C(=O)N2C)O1 | nt | -1 | nt | -1 | nt | 6 | nt | nt
CCN(CC)C(=O)[C@H]1C[C@@H]2[C@H](C[C@@H](c3ccccc3)[C@H]1C)N(c1ccc(F)cc1)C(=O)N2CCCOc1ccccc1 | nt | 0 | nt | -6 | nt | -10 | nt | nt
Cc1ccc(OCCNC(=O)CCc2ccccc2)cc1C | 89 | -1 | 0 | -4 | 5 | -4 | nt | nt
Cc1nn(CC(=O)Nc2ccc(C(=O)N3CCCC3)cc2)c(=O)c2ccccc12 | 97 | 0 | -1 | 0 | 86* | -6 | 5 | 5
COCc1cc(N2CCN(C(=O)OC(C)(C)C)C[C@H]2C)ccc1Br | nt | 6 | nt | 6 | nt | -1 | nt | nt
COc1cccc(CNC(=O)[C@H]2CCCN2C(=O)[C@H]2CCCN2C(=O)c2cccs2)c1 | nt | -2 | nt | 4 | nt | 12 | nt | nt
O=P1(O)CC2=C(CC=CC2)C1 | nt | 3 | nt | 4 | nt | 0 | nt | nt
Cn1cc(/C=N\NC(=O)c2cccs2)c2ccccc21 | 97 | -12 | 4 | -10 | 149* | 4 | 110* | 21*
NC(=S)N/N=C/c1ccc(-c2ccc([N+](=O)[O-])cc2)o1 | 104 | -49 | 2 | -60 | 92* | 12 | 118* | 14*
SMILES | CR mimetic SO | PLC-gamma1 inh | HIF activator | PLCb3 inh | AHR act | HGIII-sPLA2 inh | AHR act cf | PXR counter
COC(=O)c1c(C)[nH]c(C(=O)COC(=O)CCNS(=O)(=O)c2cccc(C(F)(F)F)c2)c1C | 113 | 1 | nt | -3 | 3 | -18 | nt | nt
CC1(C)OC(=O)C2=C(CC(CCc3ccccc3)OC2c2ccc(F)cc2)O1 (stereo not given) | nt | 5 | nt | 0 | nt | 10 | nt | nt
O=C(COc1ccc(Br)cc1CNCCc1ccccc1)NCc1ccccc1 | 94 | 1 | -1 | -8 | 114* | 0 | 90* | 44*
COc1ccc2nc(-n3c(O)c(C4=c5ccccc5=NC4=O)[nH]c3=S)sc2c1 | 107 | 4 | 0 | 2 | 23 | 2 | nt | nt
COc1cc2c(cc1NC(=O)C(C)OC(=O)/C=C/c1ccc(OC(F)F)cc1)oc1ccccc12 (stereo not given) | 100 | -4 | 1 | 0 | 144* | 1 | 107* | 30*
Cc1ccc(NC(=S)c2nc3ccccc3s2)cc1 | 105 | 3 | -1 | 3 | 82* | 3 | 58* | 18*
Nc1[nH]c(C(=O)c2ccccc2)c(-c2ccc(O)cc2)c1C(=O)NCCc1c[nH]c2ccccc12 | nt | -5 | nt | -6 | nt | -47 | nt | nt
COC(=O)C1=C(C)N(C)C(=NCc2ccc(OC)cc2)NC1c1cccc(F)c1 (stereo not given) | nt | 2 | nt | 2 | nt | 7 | nt | nt
COc1ccc(CN2C(C(=O)NCC(C)C)CSCCS2(=O)=O)cc1 (stereo not given) | nt | -1 | nt | 2 | nt | 4 | nt | nt
O=C(Nc1ccc(Cl)cc1)c1cccc(S(=O)(=O)Nc2ccccn2)c1 | 122 | 4 | 0 | -6 | 91* | -12 | 77* | 34*
COC(=O)c1cc(NC(=O)NC2CCCCN(Cc3ccc(Cl)cc3)C2=O)cc(C(=O)OC)c1 (stereo not given) | nt | 2 | nt | 0 | nt | -2 | nt | nt
O=C1c2ccccc2NC(c2ccc3c(c2)OCO3)N1O (stereo not given) | 104 | -7 | 1 | -10 | 122* | 2 | 133* | 25*
COc1cc(-c2nc3ccccn3c2/N=C/c2cc(OC)c(OC)c(OC)c2)ccc1O | 126 | -374 | 0 | -463 | 5 | -1 | nt | nt
C=CCN(c1cccc(C(F)(F)F)c1)S(=O)(=O)c1cccc(C(=O)OCC(=O)Nc2ccccc2)c1 | 100 | 0 | 0 | -1 | -5 | -8 | nt | nt
CN(C)C=Nc1nc2c(Br)ccc(Br)c2cc1C(=O)NCC(C)(C)C | nt | -2 | nt | 1 | nt | 2 | nt | nt
COCC(=O)Nc1nnc(-c2ccc(C(C)(C)C)cc2)s1 | 113 | 0 | 1 | -8 | 86* | -5 | 99* | 30*
Cc1c(C#N)c(N)nc(Cl)c1C#N | 108 | -1 | 0 | -1 | 5 | -1 | nt | nt
CCc1ccc2oc(C(=O)NCc3ccncc3)c(C)c2c1 | 96 | -1 | 2 | 0 | 15 | -1 | nt | nt
COc1cc(OC)c(C(=O)N/N=C/c2ccoc2)cc1OC | 101 | -6 | 1 | -12 | 8 | -1 | nt | nt
Cc1ccc(-n2nc(-c3ccco3)cc2C(=O)O)c(C)c1 | nt | -14 | -1 | -29 | nt | 1 | nt | nt
O=C(Nc1ccc2c(c1)OCO2)c1ccc(S(=O)(=O)NCC2CCCO2)cc1 (stereo not given) | 93 | -5 | 0 | -9 | 84* | 1 | 14 | 21*

Source: PubChem BioAssay (several laboratories)
